Results filed as inconclusive are left out. Calls follow the shape of the dose curve; as a rule, active = well fitted activation curve with a large enough effect; inconclusive = small, poorly fitted or top-dose-only effect; inactive = flat fitted curve, though single readings scatter.
assay: qHTS for Inhibitors of Cell Surface uPA Generation: Confirmatory Assay for Cherry-picked Compounds; settings: cell surface uPA activity generation, qHTS confirmation; series mostly up to 115 µM; inhibition: at the top concentration; also: 0% is about no effect
In short: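 RAW 264.7 cells at 4000/well, incubated overnight, then treated with compounds. After 24 h at 37 C, viability was read by ATPlite luminescence. An increase in signal indicates blocked uPA-dependent LF entry.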

inhibition, inactive:
COc1cc(NC(=O)CSc2nnc3ccc(-c4ccncc4)nn23)cc(OC)c1 1.04%
C=CCOC(=O)C1=C[C@@H](c2coc3ccccc3c2=O)C[C@@H](OCc2ccc(CO)cc2)O1 -1.97%
COc1ccccc1NC(=O)COc1ccc(C(=O)NCc2ccccc2)cc1OC -0.346%
O=[N+]([O-])c1ccc(-c2cn3c(n2)SCC3)cc1 -1.85%
CN(c1ccccc1)S(=O)(=O)c1ccc(C(=O)Nc2nnc(C3CC3)o2)cc1 -2.74%
Cc1c(C(=O)N2CCN(S(=O)(=O)c3cccs3)CC2)oc2ccc(F)cc12 -0.992%
O=C(CC1(O)C(=O)Nc2ccccc21)c1cccc(Br)c1 (centres undefined) -0.164%
O=C(C1CCN(c2nnc(N3CCCC3=O)s2)CC1)N1CCN(c2cccc(C(F)(F)F)c2)CC1 -2.97%
O=C(O)CNS(=O)(=O)c1ccc2c(c1)Cc1cc(S(=O)(=O)NCC(=O)O)ccc1-2 1.16%
O=C(CN1CCOC1=O)N1CCCC(Nc2ccc(F)c(F)c2)C1 (centres undefined) -0.931%
C=C(C)C(=O)O[C@H]1C/C(C)=C\C(=O)/C=C(\C)[C@H](O)[C@@H]2OC(=O)C(=C)[C@@H]21 9.72%
Cc1ccc(S(=O)(=O)N(C)c2ccc(OC(=O)c3ccc(=O)[nH]c3)cc2)cc1 -1.78%
CC(=O)c1cccc(NC(=O)N2C3CCC2CC(O)(c2cccnc2)C3)c1 (centres undefined) 0.799%
COc1ccc(/C=N/NC(=O)COc2ccc3ccccc3c2)c(C(=O)O)c1OC -2.14%
CCO[C@H]1OC(C(=O)N2CCCCCCC2)=C[C@@H](c2ccc(C(F)(F)F)cc2)[C@@H]1CCCO -2.91%
COc1ccc(C(=O)NNC(=O)Cc2ccc(Cl)cc2)cc1 1.7%
O=C1N[C@@H](Cc2c[nH]c3ccccc23)C(=O)N[C@H]1Cc1ccccc1 1.15%
CCn1nc(NS(=O)(=O)c2ccccc2)c2cc3cc(C)ccc3nc21 -3.18%
C[N+]1(CC(O)c2ccccc2)CCCCCC1 (centres undefined) -0.146%
CCOc1ccccc1C(=O)NC1CCN(CC(=O)Nc2cc(OC)ccc2OC)CC1 -0.0474%
COc1cccc(NC(=O)CN(C)C(=O)c2csc3c2CCCC3)c1 2.11%
COc1cccc(CNC(=O)C2CCCN(S(=O)(=O)c3ccc4c(c3)C(C)(C)C(=O)N4C)C2)c1 (centres undefined) -0.161%
CCN(CC)CCCn1c2c(c(SCC(=O)Nc3cccc4ccccc34)nc1=O)CCC2 -3.24%
COc1ccc(NC(=O)CC(C)CC(=O)NCc2ccccc2)c(OC)c1 (centres undefined) 0.142%
O=C(CN1CCN(Cc2ccc(Cl)cc2)C1=O)NCc1cccs1 -1.61%
COc1cccc(NC(=O)CSc2nc3ncc(Br)cc3[nH]2)c1 -0.495%
Cc1nn(-c2ccc(F)cc2)c(C)c1NS(=O)(=O)c1ccc(Cl)cc1 -2%
COC(=O)C1C(=O)c2c([nH]c(C(=O)OC3CCCCC3)c2C)CC1C (centres undefined) -0.386%
Cc1cccc(C(=O)Nc2cc(=O)n(C)c(=O)n2C)c1 -2.43%
COc1cccc(NC(=S)NCc2ccc3c(c2)cc(C)n3C)c1 -3.09%
CCCCCOC(=O)C1=C(C)NC(=O)NC1c1ccccc1 (centres undefined) 0.136%
COc1ccc(Nc2nc(-c3ccccc3)c(C(=O)Nc3cccnc3)s2)cc1 8.15%
CC(C)c1ccc(SCc2noc(C(=O)NCC3CCCO3)c2C(=O)O)cc1 (centres undefined) -0.491%
CN1CCN(c2ccc(S(=O)(=O)N3CCOCC3)cc2NC(=O)CSCc2ccccc2)CC1 0.329%
COc1ccccc1CN1CC(C(=O)NCc2cccc(C)n2)CCC1=O (centres undefined) -2.28%
O=C(Nc1ccc(N2CCOCC2)cc1)c1ccc(Cl)c(S(=O)(=O)N2CCCC2)c1 -1.76%
CCCN1CCN(C2CCCCC2NS(=O)(=O)c2ccc(Cl)cc2)CC1 (centres undefined) 11.2%
C[C@@H](CSc1ccccc1)CN1CC[C@H](O)CCC1=O -0.766%
COC(=O)c1ccc(CN2CCCC(CNC(=O)Cc3ccc(OC)cc3)C2)cc1 (centres undefined) -0.65%

From PubChem BioAssay AID720519 (National Center for Advancing Translational Sciences (NCATS), 2013)
